This note sets out measurements from PubChem BioAssay (NCATS).

Usually AC50 stands for the concentration at which the activity in the assay is half-maximal.

Active and inactive are the calls of the source. The rule behind the calls is not given here. Residues, ends and D or L forms follow the SMILES beside them.

The conditions of this assay: Ebola virus entry assay, blue channel fluorescence.
Regarding `COC(=O)c1ccccc1C(=O)c1ccc(OCCN2CCCCC2)cc1`, the AC50 is 14.1 µM (active). The same measure, in the same setting: the value for `CC(C)(C)NCC(O)COc1ccc(NC(=O)NC2CCCCC2)cc1` (centres undefined) was 39.8 µM (active).

With `O=C(O)CN(CCN(CC(=O)O)CC(=O)O)CCN(CC(=O)O)CC(=O)O`, the outcome was inactive. Still for that read-out and setting: the value for `CCOC(=O)NNc1ccc(N(CC)CC(C)O)nn1` (centres undefined) was “inactive”. Same read-out and setting: under `OCc1ccc(Cl)cc1Cl` stands “inactive”; under `COc1cc(CC(C)N)cc(OC)c1OC` (centres undefined), “inactive”. `CC(=O)c1ccc(O)c(C(N)=O)c1`: the compound was classed as inactive. Same read-out and setting: under `Cc1ccc(Cl)c(Nc2ccccc2C(=O)O)c1Cl` stands “inactive”; under `NCCc1ccc(O)cc1`, “inactive”.

For the compound `O=C(/C=C/c1ccccc1)OCc1ccccc1`, the compound was called inactive.

Regarding `CNC(=O)c1c(I)c(NC(C)=O)c(I)c(C(=O)O)c1I`, the compound was called inactive. On to `CC(C)c1ccc2oc3nc(N)c(C(=O)O)cc3c(=O)c2c1`, for which the compound was called inactive. The same measure, in the same setting: under `O=C(O)c1ccc[n+]([O-])c1` stands “inactive”; under `O=c1c(-c2ccc(O)cc2)coc2cc(O)cc(O)c12`, “inactive”.

`Nc1ccccc1`: the outcome was inactive. Same read-out and setting: the value for `Nc1ncnc2c1ncn2[C@@H]1O[C@H](CO)[C@@H](O)[C@H]1O` was “inactive”.

Turning to `COc1cccc(C(=O)CCN[C@@H](C)[C@H](O)c2ccccc2)c1`, the compound was called inactive. The same measure, in the same setting: under `C[C@]12C=CC(=O)C=C1CC[C@@H]1[C@@H]2[C@@H](O)C[C@@]2(C)[C@H]1CC[C@]2(O)C(=O)CO` stands “inactive”. With `CCCCCCCC/C=C\CCCCCCCC(=O)NCc1ccc(O)c(OC)c1`, the half-maximal activity concentration (AC50) was 7.08 µM (active). As for `CN1CCN(C(=O)C2CCCCC2)CC1`, the call was inactive. Regarding `COC(=O)[C@H](Cc1ccccc1)NC(=O)[C@@H](N)CC(=O)O` (H-Asp-Phe-OMe), the result was inactive. Still for that read-out and setting: under `CC[C@@]1(O)C(=O)OCc2c1cc1n(c2=O)Cc2c-1nc1ccccc1c2/C=N/OC(C)(C)C` stands “inactive”; under `NC(Cc1ccc(Cl)cc1)C(=O)O` (centres undefined), “inactive”. With `O=c1[nH]c(=O)n([C@H]2O[C@H](CO)[C@@H](O)[C@@H]2O)cc1/C=C\Br`, the result was inactive. On the same count and under the same terms, under `O=C(O)c1ccccc1-c1ccc(C(F)(F)F)cc1` stands “inactive”. Still for that read-out and setting: the value for `O=C(COCCOCCOCC(=O)Nc1c(I)cc(I)c(C(=O)O)c1I)Nc1c(I)cc(I)c(C(=O)O)c1I` was “inactive”; that for `O=C(CCN1CCC(c2ccccc2)C1)c1ccc2c(c1)OCCO2` (centres undefined) was “inactive”; that for `C[C@H](NC(CCc1ccccc1)C(=O)O)C(=O)N1CCC[C@H]1C(=O)O` (some centres undefined) was “inactive”. Take `CCCOC(=O)c1cncn1C(C)c1ccccc1` (centres undefined): the compound was classed as inactive. The same measure, in the same setting: under `CC(C)(CO)[C@@H](O)C(=O)NCCCO` stands “inactive”. On to `CCN[C@H](C)Cc1cccc(C(F)(F)F)c1`, for which the half-maximal activity concentration (AC50) is 35.5 µM (active). Consider `CC(CSC(=O)c1ccccc1)C(=O)N1C[C@@H](Sc2ccccc2)C[C@H]1C(=O)O` (some centres undefined), for which the compound was called inactive.

For the compound `OCCN1CCN(CC/C=C2/c3ccccc3Sc3ccc(C(F)(F)F)cc32)CC1`, the half-maximal activity concentration (AC50) was 3.55 µM (active). For the compound `CC(C(=O)c1ccccc1)N(C)C` (centres undefined), the compound was classed as inactive.

Take `NC1=NC(=O)C(c2ccccc2)O1` (centres undefined): the outcome was inactive.

As to `CCCCCCCCCCCCCCCCOP(=O)([O-])OCC[N+](C)(C)C`, the result was inactive.

Consider `CC(C)C(=O)c1c(C(C)C)nn2ccccc12`, for which the compound was called inactive. The same measure, in the same setting: under `Cc1cnc(NC(=O)C2=C(O)c3ccccc3S(=O)(=O)N2C)s1` stands “inactive”; under `CCCCN(CCCC)CCCOC(=O)c1ccc(N)cc1`, “inactive”.
